Screening data deposited in PubChem BioAssay by several laboratories.
ERa SRC1 inh: blocks coactivator binding to human estrogen receptor alpha | P03372 | TR-FRET ER-alpha LBD / SRC-1 peptide, estradiol-bound | inhibition, % at 25.6 µM | actives 1.7% (n = 86,000) | AID 629; in the data active means inhibition above about 50%;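 further: 0% = receptor plus peptide control and 100% = peptide only without receptor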
Target sequence (P03372 whole entry, looked up, the tested form may be a part): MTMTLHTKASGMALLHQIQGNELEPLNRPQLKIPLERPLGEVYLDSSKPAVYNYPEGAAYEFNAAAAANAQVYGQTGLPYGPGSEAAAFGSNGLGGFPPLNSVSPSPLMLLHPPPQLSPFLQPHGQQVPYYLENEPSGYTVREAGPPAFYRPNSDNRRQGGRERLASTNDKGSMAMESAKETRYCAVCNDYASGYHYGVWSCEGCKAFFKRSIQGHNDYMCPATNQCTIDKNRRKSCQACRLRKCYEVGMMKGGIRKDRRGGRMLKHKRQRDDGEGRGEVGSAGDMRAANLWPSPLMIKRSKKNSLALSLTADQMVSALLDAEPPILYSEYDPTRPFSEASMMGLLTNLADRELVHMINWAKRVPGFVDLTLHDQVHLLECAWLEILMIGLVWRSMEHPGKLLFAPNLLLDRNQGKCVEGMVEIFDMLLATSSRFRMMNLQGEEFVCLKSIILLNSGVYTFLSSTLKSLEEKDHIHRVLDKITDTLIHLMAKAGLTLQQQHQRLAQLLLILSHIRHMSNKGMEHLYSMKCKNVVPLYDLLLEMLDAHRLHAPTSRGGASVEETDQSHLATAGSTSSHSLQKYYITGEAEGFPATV
ERa SRC1 pot: ER-alpha (human) coactivator binding potentiation. P03372. TR-FRET ERalpha-LBD/SRC-Cy5 coactivator binding, 2 h; 100 = basal binding, no effect. coactivator binding (% of control), % at 25.6 µM. actives 1.3% (n = 86,000); in the data active means activity above about 200%;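 further: binding measured in presence of low estradiol as agonist stimulus; 0% = peptide alone without receptor and 100% = receptor with peptide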
FAK inh: blocks human focal adhesion kinase activity; biochemical FAK kinase activity assay; inhibition, %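 (tested at 7 µM)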; Q05397; AID 727; actives 0.84% (n = 97,000); in the data active means inhibition above about 19%;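 further: 0% = DMSO and 100% = reference compound high control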
PTPN22 act: activators of human LYP (PTPN22) phosphatase; actives 0.11% (n = 96,000); activation, % at 2 µM; recombinant LYP, DiFMUP fluorescence; 0 = plate median, 100 = signal doubled;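 active means activation at 2 µM above a set limit, the mean plus 5 SD, cut at about 37% in these data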
ERb coact inh: ER-beta (human) coactivator binding inhibition; Q92731; TR-FRET ER-beta LBD / SRC1-Cy5 peptide binding; receptor agonist-loaded with 1 µM estradiol; inhibition, % at 25.6 µM; actives 1.3% (n = 86,000);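 active means compounds whose percent inhibition of the receptor-coactivator binding signal exceeds about 50% in the single-dose screen, limit read from the data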;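 further: 0% = receptor plus peptide wells without compound and 100% = peptide-only wells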
LYP inh 2: blocks human PTPN22 phosphatase activity | recombinant LYP catalytic domain, DiFMUP fluorescence | inhibition, % at 2 µM | actives 0.21% (n = 96,000) | AID 640;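 active means inhibition at 2 µM at or above a set limit, the screen mean plus 3 SD, cut at about 24% in these data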;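 further: 0% = DMSO with enzyme and 100% = enzyme fully blocked by orthovanadate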
* = called active by the depositor; · = not tested or not shown; [ ] = dose if it differs, or a comment. Most compounds without a hit are left out; they make up all but 3.4% or so of the library.

SMILES	ERa SRC1 inh	ERa SRC1 pot	FAK inh	PTPN22 act	ERb coact inh	LYP inh 2
Cc1nc2ccc(S(=O)(=O)N(C)CC(=O)NCc3ccc4c(c3)OCO4)cc2s1	·	·	-5	-2	·	1
O=C(CSc1nc(-c2ccccc2)nc2ccccc12)Nc1nccs1	·	·	-22	8	·	-4
CCn1c(SCC(=O)Nc2ccc3c(c2)oc2ccccc23)nnc1-c1ccc(N)cc1	74*	67	5	7	50*[fluorescence artefact?]	-6
O=C(CSc1ncnc2c1oc1ccccc12)c1cccs1	8	283*[fluorescence artefact?]	-14	-5	13	4
Cc1ccc(-c2nn(CC(=O)NC(C)c3ccccc3)c(=O)c3ccccc23)cc1 (configuration not stated)	27	207*[fluorescence artefact?]	-4	-3	1	6
CCC1CCC/C1=N\NC(=O)c1cc(C)[nH]n1 (configuration not stated)	·	·	-1	0	·	-5
CCOC(=O)CCS(=O)(=O)c1ccc(-c2ccc(S(=O)(=O)CCC(=O)OCC)cc2)cc1	·	·	-1	3	·	0
COc1ccc2c(c1)c(=O)oc1cc3occ(C(C)(C)C)c3cc12	40	105	2	7	30	-4
CCCCC1C(=O)N(c2ccccc2)N(c2ccccc2)C1=O	92*	16	·	·	83*[fluorescence artefact?]	·
Cc1ccc(S(=O)(=O)/C(C#N)=C/c2c(N3CC(C)OC(C)C3)nc3c(C)cccn3c2=O)cc1 (configuration not stated)	-4	110	0	3	-3	0
CCCn1c(C)cc(=O)c2cc(NC(=O)c3cnccn3)ccc21	40	226*[fluorescence artefact?]	10	-3	27	0
O=C(/C=C/c1ccccc1)NC(NC(=S)Nc1cc(Cl)ccc1Cl)C(Cl)(Cl)Cl (configuration not stated)	·	·	-1	0	·	2
Cc1ccccc1OCC(=O)N(Cc1nc(-c2ccccc2)no1)C(C)C	-2	323*[fluorescence artefact?]	-2	1	-6	-2
CCCCn1c(SCC(=O)NC(=O)NCc2ccco2)nc2cc(S(N)(=O)=O)ccc21	58*[fluorescence artefact?]	80	16	-7	43	6
CC(C)CCSc1nc(N)c(C#N)cc1C#N	40	391*[fluorescence artefact?]	1	3	25	-1
Cc1ccc(Nc2nc(CSc3nnnn3-c3ccccc3)cs2)cc1	-1	103	0	0	-5	3
CCN1CCN(Cc2c(O)c(Cl)cc3c(C)cc(=O)oc23)CC1	48	42	-8	-3	63*	2
O=C(CSc1cccc(C(F)(F)F)c1)NC(=O)NCc1ccco1	53*	76	·	·	29	·
O=C(CSc1nnc(-c2ccccn2)n1Cc1ccco1)c1ccc(-c2ccccc2)cc1	39	228*[fluorescence artefact?]	·	·	38	·
Cc1cc2c(cc1C)N(C(=O)CSC1=NCCS1)C(C)(C)c1ssc(=S)c1-2	·	·	2	-23	·	27*
Cc1cc2cc(CNC(=O)c3ccc(S(=O)(=O)N(C)C)cc3)ccc2n1C	4	126	-4	4	15	-7
O=c1c(-c2nnc(SCc3ccc(Cl)cc3Cl)o2)cccn1Cc1ccccc1	·	·	2	-23	·	25*
Nc1ccc2nc3n(c(=O)c2c1)CCC3	11	215*	·	10	18	-12
COc1c(N2CCN(C(=S)NCc3ccccc3)C(C)C2)c(F)cc2c(=O)c(C(=O)O)cn(C3CC3)c12 (configuration not stated)	5	94	-3	-34	17	35*
CNC(=S)N1C2CCC1CC(NC(=O)NC13CC4CC(CC(C4)C1)C3)C2 (configuration not stated)	·	·	1	10	·	-6
SMILES	ERa SRC1 inh	ERa SRC1 pot	FAK inh	PTPN22 act	ERb coact inh	LYP inh 2
Cc1c(Cl)cccc1NC(=O)CC1SCCNC1=O (configuration not stated)	-7	126	·	·	54*	·
Cc1ccc2nc(Nc3nc(-c4ccccc4)cc(=O)[nH]3)nc(C)c2c1	·	·	12	5	·	0
COc1ccc(C(=O)OCc2cc3cccc(C)c3[nH]c2=O)cc1	21	217*[fluorescence artefact?]	-20	-9	32	6
O=C(CSc1ncnc2scc(-c3ccc(Cl)cc3)c12)NCc1ccc2c(c1)OCO2	·	·	-2	·	·	·
CC1C/C(=N\NC(=S)NC(C)C)CC(C)(C)C1 (configuration not stated)	4	105	-3	-2	-5	4
Cc1ccc2cc(C#N)c(N3CCCN(C(=O)C4CCCO4)CC3)nc2c1 (configuration not stated)	-2	92	3	0	8	-3
COc1ccc(-c2ccc(C#N)c(SCC(=O)Nc3sc4c(c3C#N)CCC4)n2)cc1OC	84*[fluorescence artefact?]	150	6	2	65*[fluorescence artefact?]	0
O=C(NCc1ccco1)c1ccc(Cn2c(=O)c3sccc3n(Cc3cccc(F)c3)c2=O)cc1	57*[fluorescence artefact?]	142	7	3	25	-4
Cc1ccccc1NC(=O)CN(C)S(=O)(=O)c1cccc2cccnc12	-6	113	4	4	-8	-5
Cc1c(Cl)c([N+](=O)[O-])nn1CC(=O)NC(C)C1CC2CCC1C2 (configuration not stated)	·	·	0	-3	·	-1
CN1CCc2c(sc3c2C(=O)NC(/C=C/c2ccco2)N3)C1 (configuration not stated)	28	43	8	6	54*[fluorescence artefact?]	-6
CCOc1ccc(-c2nn3c(-c4ccc(F)cc4)nnc3s2)cc1	2	180	2	-10	-4	11
c1cncc(-c2nnc(-c3cccnc3)nn2)c1	-15	124	1	-1	-28	3
Cc1cccc(C)c1OCCn1nc(C(=O)O)c2ccccc2c1=O	4	97	2	3	4	-2
CN(C)c1nc(N)nc(CSc2nnnn2-c2ccccc2)n1	5	104	-1	8	-5	-5
O=C1CC(C(=O)Nc2ccccc2)C2(CCCC2)O1 (configuration not stated)	·	·	0	-2	·	4
O=C(CC(=O)NC1CCCCC1)N/N=C/c1ccc(Cl)cc1	·	·	2	-5	·	10
O=C(CSc1nnc(CNC(=O)c2c(F)cccc2Cl)o1)Nc1ccc2c(c1)OCCO2	-2	101	-3	-4	1	6
CCOc1cccc2cc(-c3nnc(NCc4ccco4)s3)c(=O)oc12	53*	75	7	6	49	-8
O=C(NCCCO)c1nc2ccccc2s1	-3	101	3	-8	-9	11
